PubChem BioAssay AID1159580 (chemical genetic matrix, 2015)
Hit rate of the full screen: of about 5,500 compounds, about 2,000 (36%) were called active. About 18% were inconclusive and are not listed. Cut-off read from the data, not from the text of the source: active = normalized growth mostly below about 0.91 (no sharp cut-off); inconclusive = no clear call, values can overlap the other calls; inactive = mostly above about 0.92. The list shows a part of the results.

Experiment: chemical genetic growth profiling, strain panel (AID 1159580);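 note: tested at 20 µM; growth read once vehicle control cultures reached saturation at 30 °C; 1 = growth at the plate median or of vehicle wells; lower values mean less growth of the strain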
Conditions: S. cerevisiae deletion strains, growth OD

Measured: normalized growth

CC12CCC(O)CC1CCC1C2[C@H](O)CC2(C)C(C3=CC(=O)OC3)CCC12O (stereo partly drawn)
inactive: locus YBR021W, strain FUR4, hits give low values 1.02 | locus YBR229C, strain ROT2, hits give low values 1.03 | locus YCL029C, strain bik1, hits give low values 1.01 | locus YDL035C, strain GPR1, hits give low values 1.07 | locus YDL074C, strain BRE1, hits give low values 1.08 | locus YDL101C, strain DUN1, hits give low values 1.02 | locus YDL185W, strain tfp1, hits give low values 0.995 | locus YDL192W, strain arf1, hits give low values 1.01 | locus YDR101C, strain arx1, hits give low values 1.02 | locus YDR162C, strain NBP2, hits give low values 1.03 | locus YDR318W, strain mcm21, hits give low values 0.998 | locus YDR388W, hits give low values 0.983 | locus YDR502C, strain sam2, hits give low values 1 | locus YER110C, hits give low values 0.988 | locus YER155C, strain BEM2, hits give low values 1.01 | locus YER167W, strain BCK2, hits give low values 1.04 | locus YGL078C, strain dbp3, hits give low values 1 | locus YGL086W, strain mad1, hits give low values 0.992 | locus YGL248W, strain PDE1, hits give low values 1.02 | locus YGR135W, strain pre9, hits give low values 0.976 | locus YGR252W, strain gcn5, hits give low values 0.954 | locus YHR079C, strain IRE1 (second series), hits give low values 0.992 | locus YHR094C, strain hxt1, hits give low values 0.984 | locus YHR129C, strain ARP1, hits give low values 1.02 | locus YHR200W, strain rpn10, hits give low values 0.999 | locus YIL066C, strain RNR3, hits give low values 1.04 | locus YIL073C, strain SPO22, hits give low values 1.06 | locus YIL125W, strain kgd1, hits give low values 0.996 | locus YIR030C, strain dcg1, hits give low values 0.986 | locus YJL095W, strain BCK1, hits give low values 1.03 | locus YJL134W, strain LCB3, hits give low values 1.01 | locus YJL168C, strain set2, hits give low values 0.992 | locus YJL187C, strain SWE1 (second series), hits give low values 1.01 | locus YJR043C, strain POL32, hits give low values 1.06 | locus YJR075W, strain HOC1, hits give low values 1.03 | locus YKL009W, strain mrt4, hits give low values 1.06 | locus YKL068W, hits give low values 1 | locus YKL085W, strain MDH1 (second series), hits give low values 1 | locus YKL085W, strain MDH1, hits give low values 1 | locus YKL190W, strain CNB1, hits give low values 1.02 | locus YKR001C, strain vps1, hits give low values 1.01 | locus YLR039C, strain RIC1, hits give low values 1.1 | locus YLR058C, strain SHM2, hits give low values 1.03 | locus YLR102C, strain apc9, hits give low values 0.994 | locus YLR262C, strain YPT6, hits give low values 1.16 | locus YLR268W, strain sec22, hits give low values 1.01 | locus YLR371W, strain rom2, hits give low values 0.991 | locus YLR418C, strain cdc73, hits give low values 0.957 | locus YML016C, strain PPZ1, hits give low values 1.02 | locus YML032C, strain rad52, hits give low values 1 | locus YML124C, strain tub3, hits give low values 1 | locus YMR078C, strain ctf18, hits give low values 1 | locus YMR223W, strain ubp8, hits give low values 0.983 | locus YMR263W, strain SAP30, hits give low values 1.02 | locus YMR307W, strain GAS1, hits give low values 1.08 | locus YNL067W, strain RPL9B, hits give low values 1.01 | locus YNL153C, strain GIM3, hits give low values 1.03 | locus YNL233W, strain BNI4, hits give low values 1.03 | locus YNL250W, strain rad50, hits give low values 0.986 | locus YNL271C, strain bni1, hits give low values 0.995 | locus YNL298W, strain CLA4, hits give low values 1.02 | locus YNL307C, strain MCK1, hits give low values 0.987 | locus YNR052C, strain pop2, hits give low values 0.991 | locus YOL012C, strain htz1 0.714 | locus YOL147C, strain pex11, hits give low values 0.991 | locus YOR061W, strain CKA2, hits give low values 1.06 | locus YOR069W, strain VPS5, hits give low values 1.01 | locus YOR136W, strain idh2, hits give low values 1.01 | locus YOR144C, strain elg1, hits give low values 0.998 | locus YOR184W, strain ser1, hits give low values 1.05 | locus YOR316C, strain cot1, hits give low values 0.995 | locus YPL055C, strain LGE1, hits give low values 1.07 | locus YPL241C, strain CIN2, hits give low values 1.01 | locus YPR119W, strain clb2, hits give low values 0.994 | locus YPR141C, strain kar3, hits give low values 0.982 | locus YPR163C, strain tif3, hits give low values 0.998 | locus YPR167C, strain met16, hits give low values 0.993 | strain wtn01, hits give low values 1.01
